Reference: PubChem BioAssay
Activity calls are given as the source filed them. Unless noted, no rule for the calls is given here.

What was measured:
[1] = tested on: Wnt5a (protein binding on small-molecule microarray); experiment: small molecules binding Wnt5a protein – biophysical, small-molecule microarray, 635/667 nm fluorescence, primary screen (AID 1142); conditions: 635 nm fluorescence, higher = more signal;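 also: fluorescence read at 667 nm with signal to noise per printed feature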
[2] = ATP-based viability of Huh7 replicon cells – cell-based, CellTiter-Glo luminescence, basal, 48 h, cytotoxicity control for HCV replication inhibitor project, primary screen (AID 1143); conditions: higher = more signal, called active from +8 up or from −8 down;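 also: Huh7 hepatoma cells carrying a hepatitis C replication reporter with no stimulus; test concentration not given here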
[3] = Pseudomonas biofilm growth suppression – PAO1 strain, BacTiter-Glo luminescence, LB-PBS, primary screen (AID 1144); conditions: P. aeruginosa PAO1 biofilm, 12 h, higher = more signal
[4] = basal CRE-LacZ reporter activity in PC12 – cell-based, unstimulated, primary screen (AID 1145); conditions: no forskolin, luminescence, 4.5 h, higher = more signal, called active from +8 up or from −8 down
[5] = forskolin-driven CRE-LacZ activity in PC12 – cell-based, CRE-LacZ reporter, forskolin-stimulated, primary screen (AID 1146); conditions: luminescence, 4.5 h, higher = more signal, called active from +8 up or from −8 down;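 also: PC12 cells with 6xCRE LacZ reporter stimulated by forskolin 10 µM; beta-galactosidase reporter signal reflecting CREB driven transcription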
[6] = molecular target: Streptavidin (Streptomyces avidinii) (UniProt P22629); experiment: compounds binding control protein streptavidin – biophysical, small-molecule microarray, 635/667 nm fluorescence, artefact control for SMM compound annotation, primary screen (AID 1147); conditions: higher = more signal;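 also: signal reflects streptavidin binding to arrayed compounds as a control protein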
[7] = probe aInhba binding on compound microarray – biochemical, small-molecule microarray, 635/667 nm fluorescence, primary screen (AID 1148); conditions: higher = more signal;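 also: score merges 667nm spot fluorescence with signal-to-noise for antibody binding to printed compounds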
Torsin-1A (Homo sapiens) [8] = molecular target: Torsin-1A (Homo sapiens) (UniProt O14656); experiment: TOR1A wild-type binding on microarray – cell lysate, small-molecule microarray, lysate, 635/667 nm, primary screen (AID 1149); conditions: COS7 hTOR1A-WT lysate, 635 nm fluorescence, higher = more signal
Torsin-1A (Homo sapiens) [9] = molecular target: Torsin-1A (Homo sapiens) (UniProt O14656); experiment: torsin A mutant lysate binding on microarrays – cell lysate, small-molecule microarray, COS7 lysate, 635/667 nm fluorescence, primary screen (AID 1150); conditions: COS7 hTOR1A mutant lysate, 635 nm fluorescence, higher = more signal;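 also: score pools 667 nm emission and signal to noise measuring lysate protein binding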
[10] = tested on: Sonic hedgehog protein (Shh); experiment: Sonic hedgehog microarray binding compounds – biochemical, small-molecule microarray, 635/667 nm fluorescence, primary screen (AID 1151); conditions: 635 nm fluorescence, higher = more signal;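 also: Shh protein binding to compounds spotted on small-molecule microarray slides; score combines spot fluorescence intensity with signal-to-noise across triplicate slides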
[11] = optical density shifts of acrAB sulA E. coli – strain DRC41, OD650, 48 h, E. coli filamentation inducer project, primary screen (AID 1152); conditions: higher = more signal, called active from +8 up or from −8 down;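 also: E. coli MC1000 strain DRC41 lacking acrAB efflux pump and sulA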
[12] = probe aLefty1 binding on compound microarray – biochemical, small-molecule microarray, 635/667 nm fluorescence, primary screen (AID 1153); conditions: higher = more signal;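 also: score merges spot fluorescence with signal-to-noise ratio from the scanned slide images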
[13] = plasmodial surface anion channel blockers, osmotic lysis – cell-based, P. falciparum Indochina, OD700, 1 h, primary screen (AID 1154); conditions: P. falciparum Indochina infected RBC osmotic lysis, higher = more signal, called active from +8 up or from −8 down
[14] = plasmodial surface anion channel blockers, osmotic lysis – cell-based, P. falciparum Indochina, OD700, 2 h, primary screen (AID 1155);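 also: lysis reports solute entry through the parasite surface anion channel PSAC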; conditions: P. falciparum Indochina infected erythrocytes, higher = more signal, called active from +8 up or from −8 down
[15] = changes in parasitized red cell lysis, either direction – P. falciparum Indochina, OD700, 3 h, PSAC antagonist project, primary screen (AID 1156); conditions: P. falciparum-infected erythrocytes, osmotic lysis, higher = more signal, called active from +8 up or from −8 down
[16] = plasmodial surface anion channel blockers, osmotic lysis – cell-based, P. falciparum Indochina, OD700, 18 h, primary screen (AID 1157); conditions: P. falciparum Indochina infected erythrocytes, osmotic lysis OD700, 18 h; higher = more signal, called active from +8 up or from −8 down
[17] = S6 kinase pathway phospho-S6 level changes – cell-based, A549, cytoblot, luminescence, serum-stimulated, primary screen (AID 1158); conditions: 5 h, higher = more signal;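 also: serum-stimulated A549 lung adenocarcinoma cells; signal is phosphorylated S6 detected by cytoblot immunostaining with HRP secondary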
[18] = molecular target: NADPH oxidase 2 (Homo sapiens) (UniProt P04839); experiment: compounds shifting NOX2 Amplex Red fluorescence – cell-based, HEK293-NOX2, PMA-stimulated, NOX inhibitor project, primary screen (AID 1159); conditions: 45 min, higher = more signal, called active from +8 up or from −8 down; also: test concentration not given here
[19] = molecular target: NADPH oxidase 4 (Homo sapiens) (UniProt Q9NPH5); experiment: compounds shifting NOX4 Amplex Red fluorescence – cell-based, HEK293-NOX4, tetracycline-induced, NOX inhibitor project, primary screen (AID 1160); conditions: HEK293-NOX4, Amplex Red H2O2 fluorescence, 45 min; higher = more signal, called active from +8 up or from −8 down
[20] = molecular target: NADPH oxidase 5 (Homo sapiens) (UniProt Q96PH1); experiment: compounds shifting NOX5 Amplex Red fluorescence – cell-based, HEK293-NOX5, NOX inhibitor project, primary screen (AID 1161); conditions: HEK293-NOX5, ionomycin, 45 min, higher = more signal
Sequence of NADPH oxidase 5 (Homo sapiens) (Q96PH1 whole entry, looked up): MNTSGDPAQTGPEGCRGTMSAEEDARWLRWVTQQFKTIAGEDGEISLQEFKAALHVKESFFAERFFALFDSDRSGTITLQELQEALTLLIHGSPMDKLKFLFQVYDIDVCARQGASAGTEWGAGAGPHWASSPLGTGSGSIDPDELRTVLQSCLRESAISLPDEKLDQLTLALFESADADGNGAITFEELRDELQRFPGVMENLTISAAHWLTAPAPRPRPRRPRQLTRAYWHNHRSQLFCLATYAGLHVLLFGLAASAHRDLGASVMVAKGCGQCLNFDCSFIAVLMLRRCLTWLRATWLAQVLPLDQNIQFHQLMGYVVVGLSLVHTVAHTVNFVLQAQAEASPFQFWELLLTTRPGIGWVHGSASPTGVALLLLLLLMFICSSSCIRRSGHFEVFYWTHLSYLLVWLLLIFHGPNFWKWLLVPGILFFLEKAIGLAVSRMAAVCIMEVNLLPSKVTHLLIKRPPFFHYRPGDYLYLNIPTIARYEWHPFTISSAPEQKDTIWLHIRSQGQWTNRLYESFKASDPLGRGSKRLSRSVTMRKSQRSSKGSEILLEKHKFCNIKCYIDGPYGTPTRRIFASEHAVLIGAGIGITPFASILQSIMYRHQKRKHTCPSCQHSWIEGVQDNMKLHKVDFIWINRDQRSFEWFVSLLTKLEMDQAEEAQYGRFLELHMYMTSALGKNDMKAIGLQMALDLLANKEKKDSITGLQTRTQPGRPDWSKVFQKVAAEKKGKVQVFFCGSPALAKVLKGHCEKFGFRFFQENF

Sequence of Streptavidin (Streptomyces avidinii) (P22629 whole entry, looked up): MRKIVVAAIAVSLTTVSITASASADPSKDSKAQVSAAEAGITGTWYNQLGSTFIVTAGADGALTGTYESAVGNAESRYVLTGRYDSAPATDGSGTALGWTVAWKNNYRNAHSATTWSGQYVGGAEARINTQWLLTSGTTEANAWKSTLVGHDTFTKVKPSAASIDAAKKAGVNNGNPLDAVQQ
Sequence of Torsin-1A (Homo sapiens) (O14656 whole entry, looked up): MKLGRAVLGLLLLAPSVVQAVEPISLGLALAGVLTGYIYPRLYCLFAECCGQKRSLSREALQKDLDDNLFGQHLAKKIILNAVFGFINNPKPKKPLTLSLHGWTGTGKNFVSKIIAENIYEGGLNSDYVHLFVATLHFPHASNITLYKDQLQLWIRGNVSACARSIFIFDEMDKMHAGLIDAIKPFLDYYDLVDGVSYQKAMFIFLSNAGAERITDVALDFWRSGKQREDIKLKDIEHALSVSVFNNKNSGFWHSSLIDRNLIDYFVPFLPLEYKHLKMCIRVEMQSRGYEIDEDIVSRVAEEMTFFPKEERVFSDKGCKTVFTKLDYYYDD
Sequence of NADPH oxidase 2 (Homo sapiens) (P04839 whole entry, looked up): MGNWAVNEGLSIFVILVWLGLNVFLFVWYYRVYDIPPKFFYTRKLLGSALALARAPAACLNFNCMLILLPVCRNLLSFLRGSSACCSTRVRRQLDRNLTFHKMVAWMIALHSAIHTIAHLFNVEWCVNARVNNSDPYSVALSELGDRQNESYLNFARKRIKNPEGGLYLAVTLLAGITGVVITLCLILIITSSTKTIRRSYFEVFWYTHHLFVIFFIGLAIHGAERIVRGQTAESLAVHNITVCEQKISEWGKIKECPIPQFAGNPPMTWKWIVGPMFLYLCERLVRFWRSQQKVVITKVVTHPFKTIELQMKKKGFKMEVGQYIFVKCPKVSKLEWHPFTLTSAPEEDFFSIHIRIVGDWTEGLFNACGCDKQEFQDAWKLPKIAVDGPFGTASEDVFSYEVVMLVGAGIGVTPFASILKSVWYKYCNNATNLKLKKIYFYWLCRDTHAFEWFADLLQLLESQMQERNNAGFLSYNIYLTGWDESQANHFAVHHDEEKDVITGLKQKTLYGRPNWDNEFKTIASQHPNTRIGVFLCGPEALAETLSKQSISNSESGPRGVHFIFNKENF
Sequence of NADPH oxidase 4 (Homo sapiens) (Q9NPH5 whole entry, looked up): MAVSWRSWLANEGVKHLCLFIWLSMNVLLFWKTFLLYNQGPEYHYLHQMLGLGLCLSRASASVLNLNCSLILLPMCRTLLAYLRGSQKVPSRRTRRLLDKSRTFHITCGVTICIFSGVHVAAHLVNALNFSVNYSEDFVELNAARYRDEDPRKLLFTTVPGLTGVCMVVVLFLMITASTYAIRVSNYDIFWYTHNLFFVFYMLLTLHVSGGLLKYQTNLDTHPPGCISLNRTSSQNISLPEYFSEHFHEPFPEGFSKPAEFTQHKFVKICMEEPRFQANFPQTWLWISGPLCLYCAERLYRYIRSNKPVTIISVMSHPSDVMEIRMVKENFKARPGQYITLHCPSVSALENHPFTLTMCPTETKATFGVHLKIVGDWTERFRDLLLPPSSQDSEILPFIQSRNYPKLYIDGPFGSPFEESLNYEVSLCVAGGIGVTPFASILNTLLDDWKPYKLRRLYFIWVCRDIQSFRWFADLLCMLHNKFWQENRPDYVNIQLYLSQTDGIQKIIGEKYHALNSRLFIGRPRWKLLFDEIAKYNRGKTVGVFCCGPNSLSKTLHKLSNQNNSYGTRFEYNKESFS

Compound: C=CCNC(=O)[C@H]1[C@@H]2C(=O)O[C@@H](c3ccccc3)[C@@H](c3ccccc3)N2[C@@H](c2ccc(O)cc2)[C@]12C(=O)Nc1ccc(C#Cc3ccc(OC)cc3)cc12
- composite z-score [1]: 0.555
- z-score [2]: -3.44 (inactive)
- z-score [3]: -0.182 (inactive)
- z-score [4]: -0.141 (inactive)
- z-score [5]: 0.468 (inactive)
- composite z-score [6]: 0.252
- composite z-score [7]: -0.0523
- composite z-score (Torsin-1A (Homo sapiens) [8]): 0.11
- composite z-score (Torsin-1A (Homo sapiens) [9]): 0.117
- composite z-score [10]: 0.667
- z-score [11]: -0.837 (inactive)
- composite z-score [12]: -0.0084
- z-score [13]: 2.41 (inactive)
- z-score [14]: 1.05 (inactive)
- z-score [15]: -0.99 (inactive)
- z-score [16]: 0.859 (inactive)
- z-score [17]: -0.294
- z-score [18]: 0.143 (inactive)
- z-score [19]: -2.18 (inactive)
- z-score [20]: -0.436

Compound: CCCCC(=O)N(Cc1ccccc1F)[C@@H]1CC(C(=O)NCCO)=C[C@H](Oc2c(I)cc(CO)cc2OC)[C@H]1O
- composite z-score [1]: 1.91
- z-score [2]: -2.1 (inactive)
- z-score [3]: -0.43 (inactive)
- z-score [4]: 0.673 (inactive)
- z-score [5]: 0.377 (inactive)
- composite z-score [6]: -0.291
- composite z-score [7]: 0.0541
- composite z-score (Torsin-1A (Homo sapiens) [8]): 1.68
- composite z-score (Torsin-1A (Homo sapiens) [9]): 0.769
- composite z-score [10]: 2.45
- z-score [11]: 0.381 (inactive)
- composite z-score [12]: 0.298
- z-score [13]: 5.42 (inactive)
- z-score [14]: 3.13 (inactive)
- z-score [15]: 2.17 (inactive)
- z-score [16]: 1.48 (inactive)
- z-score [17]: 0.245
- z-score [18]: 1.27 (inactive)
- z-score [19]: 0.438 (inactive)
- z-score [20]: -3.95

Compound: CC(=O)NCCCC[C@@H]1NC(=O)[C@@H]2C[C@H](C(=O)NCc3ccc(F)cc3)[C@H](c3ccc(O)cc3)N2C1=O
- composite z-score [1]: 0.0547
- z-score [2]: -0.395 (inactive)
- z-score [3]: 0.587 (inactive)
- z-score [4]: 0.431 (inactive)
- z-score [5]: 0.158 (inactive)
- composite z-score [6]: 0.0542
- composite z-score [7]: -0.176
- composite z-score (Torsin-1A (Homo sapiens) [8]): 0.821
- composite z-score (Torsin-1A (Homo sapiens) [9]): 0.524
- composite z-score [10]: 1.56
- z-score [11]: 0.921 (inactive)
- composite z-score [12]: -0.0601
- z-score [13]: 1.63 (inactive)
- z-score [14]: 0.549 (inactive)
- z-score [15]: -1.64 (inactive)
- z-score [16]: 0.277 (inactive)
- z-score [17]: -0.0125
- z-score [18]: 0.647 (inactive)
- z-score [19]: 0.059 (inactive)
- z-score [20]: 1.37

Compound: C=CCCN(CC#C[C@H]1Oc2ccccc2S(=O)(=O)N2CCC[C@@H]12)S(=O)(=O)c1ccc(C)cc1
- composite z-score [1]: 0.264
- z-score [2]: -1.57 (inactive)
- z-score [3]: 0.592 (inactive)
- z-score [4]: 0.761 (inactive)
- z-score [5]: 3.31 (inactive)
- composite z-score [6]: -0.198
- composite z-score [7]: -0.0471
- composite z-score (Torsin-1A (Homo sapiens) [8]): 0.554
- composite z-score (Torsin-1A (Homo sapiens) [9]): -0.109
- composite z-score [10]: 0.624
- z-score [11]: -1.88 (inactive)
- composite z-score [12]: 0.0443
- z-score [13]: 3.75 (inactive)
- z-score [14]: 0.451 (inactive)
- z-score [15]: 0.123 (inactive)
- z-score [16]: 0.182 (inactive)
- z-score [17]: -0.23
- z-score [18]: 0.744 (inactive)
- z-score [19]: -1.54 (inactive)
- z-score [20]: -0.909

Compound: O=C(NCC(O)CO)[C@@]1(Cc2ccccc2)COC(c2ccc(OCCCO)cc2)=N1 (stereo not given in full)
- composite z-score [1]: 0.0149
- z-score [2]: -0.0858 (inactive)
- z-score [3]: 0.741 (inactive)
- z-score [4]: 0.895 (inactive)
- z-score [5]: -0.18 (inactive)
- composite z-score [6]: -0.131
- composite z-score [7]: 0.124
- composite z-score (Torsin-1A (Homo sapiens) [8]): -0.0598
- composite z-score (Torsin-1A (Homo sapiens) [9]): 0.0184
- composite z-score [10]: -0.342
- z-score [11]: 0.712 (inactive)
- composite z-score [12]: -0.266
- z-score [13]: 8.57 (active)
- z-score [14]: 0.648 (inactive)
- z-score [15]: 2.87 (inactive)
- z-score [16]: 0.472 (inactive)
- z-score [17]: -0.404
- z-score [18]: -0.44 (inactive)
- z-score [19]: 0.82 (inactive)
- z-score [20]: 0.132

Compound: C=CCC(OC(C)=O)[C@@H]1[C@@H](N(Cc2ccc(-c3cccc(C(F)(F)F)c3)o2)C(=O)Cc2ccc(OC)cc2)c2cc(OCCCO)ccc2N1C(=O)Cc1ccc(OC)cc1 (stereo not given in full)
- composite z-score [1]: -0.294
- z-score [2]: -3.06 (inactive)
- z-score [3]: -1.7 (inactive)
- z-score [4]: 0.484 (inactive)
- z-score [5]: 0.609 (inactive)
- composite z-score [6]: -1.01
- composite z-score [7]: -0.154
- composite z-score (Torsin-1A (Homo sapiens) [8]): -2.51
- composite z-score (Torsin-1A (Homo sapiens) [9]): -1.2
- composite z-score [10]: 0.514
- z-score [11]: 1.12 (inactive)
- composite z-score [12]: -0.0547
- z-score [13]: 1.66 (inactive)
- z-score [14]: -0.139 (inactive)
- z-score [15]: 0.777 (inactive)
- z-score [16]: -0.176 (inactive)
- z-score [17]: 1.37
- z-score [18]: -2.27 (inactive)
- z-score [19]: -1.82 (inactive)
- z-score [20]: -1.89

Compound: O=C(CS)NCCCCCNC(=O)[C@H]1C[C@H]2C(=O)N[C@@H](Cc3ccccc3)C(=O)N2[C@H]1c1cccc(OCCO)c1
- composite z-score [1]: 0.306
- z-score [2]: -0.178 (inactive)
- z-score [3]: -0.388 (inactive)
- z-score [4]: 0.696 (inactive)
- z-score [5]: -0.0595 (inactive)
- composite z-score [6]: -0.304
- composite z-score [7]: 0.0439
- composite z-score (Torsin-1A (Homo sapiens) [8]): 0.88
- composite z-score (Torsin-1A (Homo sapiens) [9]): 0.822
- composite z-score [10]: 1.83
- z-score [11]: 1.77 (inactive)
- composite z-score [12]: 0.373
- z-score [13]: 3.03 (inactive)
- z-score [14]: 0.724 (inactive)
- z-score [15]: -2 (inactive)
- z-score [16]: 0.425 (inactive)
- z-score [17]: 0.9
- z-score [18]: 1.69 (inactive)
- z-score [19]: 1.34 (inactive)
- z-score [20]: 0.687

Compound: CC1CC/C=C\[C@H]2OC34C=CCN(c5ccc6ccccc6c5)C(=O)[C@H]3N(CCCCCO)C(=O)[C@@H]4C2C(=O)O1 (stereo not given in full)
- composite z-score [1]: -1.12
- z-score [2]: 0.385 (inactive)
- z-score [3]: 0.669 (inactive)
- z-score [4]: 0.333 (inactive)
- z-score [5]: -0.233 (inactive)
- composite z-score [6]: -1.72
- composite z-score [7]: -0.233
- composite z-score (Torsin-1A (Homo sapiens) [8]): -1.03
- composite z-score (Torsin-1A (Homo sapiens) [9]): -1.19
- composite z-score [10]: -1.18
- z-score [11]: -0.557 (inactive)
- composite z-score [12]: -0.427
- z-score [13]: 0.157 (inactive)
- z-score [14]: 0.222 (inactive)
- z-score [15]: -0.0324 (inactive)
- z-score [16]: 0.0382 (inactive)
- z-score [17]: 0.455
- z-score [18]: 0.718 (inactive)
- z-score [19]: -0.265 (inactive)
- z-score [20]: 1.7

Compound: C=CC[C@@]1(C(=O)NCc2ccccc2)N=C(c2ccc(OCCCO)cc2)O[C@@H]1c1ccccc1CN=[N+]=[N-]
- composite z-score [1]: 0.521
- z-score [2]: -3.66 (inactive)
- z-score [3]: -0.315 (inactive)
- z-score [4]: 3.13 (inactive)
- z-score [5]: 2.93 (inactive)
- composite z-score [6]: 0.579
- composite z-score [7]: 0.122
- composite z-score (Torsin-1A (Homo sapiens) [8]): -0.805
- composite z-score (Torsin-1A (Homo sapiens) [9]): 0.287
- composite z-score [10]: -0.629
- z-score [11]: -1.52 (inactive)
- composite z-score [12]: 0.791
- z-score [13]: 24 (active)
- z-score [14]: 8.62 (active)
- z-score [15]: 2.14 (inactive)
- z-score [16]: 1.15 (inactive)
- z-score [17]: -0.387
- z-score [18]: -1.15 (inactive)
- z-score [19]: -0.499 (inactive)
- z-score [20]: 0.694
